In the supplement of paper PMC6555819:

Tests used:
Assay in all cases: PBM binding z-score (relative to random genomic background probes); higher = stronger binding; sequences stand for … in GC…GCGATTGACAGCGTAGAATGAAGG
[1] = system: PPARg:RXRa DBDmut IVT, anti-RXR (DBD mutation: RXRa K156A/R161A, NR concentration 270 nM, RXRa partner concentration 90 nM)
Outline: (§1)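 The probes on custom Agilent 4×180K protein-binding microarrays were double-stranded, with 34-nt variable regions bearing direct-repeat seeds, single-nucleotide variants, half-site ablations and random human genomic background sequences. Incubation lasted 1 h with ligand-free nuclear receptor dimers in PBS pH 7.4, 2% milk, 0.02% Triton X-100, 1 mM DTT, 0.2 mg/mL BSA and 0.4 mg/ml salmon testes DNA. Antibodies against each partner (one per run) detected bound dimers, and fluorescence scans were regression-normalized. Binding z-scores take the random background probes as reference.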

[2] = system: PPARg:RXRa IVT, anti-PPARg (NR concentration 270 nM, RXRa partner concentration 90 nM)
Outline: as §1

[3] = system: PPARg DBDmut:RXRa IVT, anti-PPARg (DBD mutation: PPARg1 K132A/R137A, NR concentration 270 nM, RXRa partner concentration 90 nM)
Outline: as §1

[4] = system: PPARg DBDmut IVT, anti-PPARg (DBD mutation: PPARg1 K132A/R137A, NR concentration 270 nM)
Outline: as §1

[5] = system: PPARg homodimer (NR concentration 180 nM)
Outline: as §1

[6] = system: PXR:RXRa (NR concentration 270 nM, RXRa partner concentration 90 nM)
Outline: as §1

[7] = system: PXR homodimer (NR concentration 270 nM)
Outline: as §1

[8] = system: RARa:RXR (NR concentration 270 nM, RXRa partner concentration 90 nM)
Outline: as §1

[9] = system: RARa homodimer (NR concentration 270 nM)
Outline: as §1

[10] = system: RARb:RXRa (NR concentration 270 nM, RXRa partner concentration 90 nM)
Outline: as §1

[11] = system: RARb homodimer (NR concentration 270 nM)
Outline: as §1

[12] = system: RARg:RXRa (NR concentration 270 nM, RXRa partner concentration 90 nM)
Outline: as §1

[13] = system: RARg homodimer (NR concentration 270 nM)
Outline: as §1

[14] = system: RXRa DBDmut IVT, anti-RXR (DBD mutation: RXRa K156A/R161A, NR concentration 90 nM)
Outline: as §1

[15] = system: RXRa homodimer (NR concentration 180 nM)
Outline: as §1

[16] = system: THRa:RXRa (NR concentration 90 nM, RXRa partner concentration 90 nM)
Outline: as §1

[17] = system: THRa homodimer (NR concentration 90 nM)
Outline: as §1

[18] = system: VDR homodimer (NR concentration 270 nM)
Outline: as §1

Sequence | PBM binding z-score [1] | PBM binding z-score [2] | PBM binding z-score [3] | PBM binding z-score [4] | PBM binding z-score [5] | PBM binding z-score [6] | PBM binding z-score [7] | PBM binding z-score [8] | PBM binding z-score [9] | PBM binding z-score [10] | PBM binding z-score [11] | PBM binding z-score [12] | PBM binding z-score [13] | PBM binding z-score [14] | PBM binding z-score [15] | PBM binding z-score [16] | PBM binding z-score [17] | PBM binding z-score [18]
GCAGACAGGTGATACGCAGGTAACTCAGGGTGGC | -0.192 | -0.471 | -0.737 | -0.846 | -0.0293 | -0.424 | -0.57 | 0.0928 | -0.408 | -0.253 | -0.38 | -0.066 | -0.0165 | -0.589 | 0.293 | 0.561 | -0.509 | -0.5
GGAACGAGCGCATTCGAGTTGATAGCATGGCGAT | -0.641 | -0.81 | -0.918 | -0.781 | -1.13 | -0.904 | -0.628 | -1.29 | -0.875 | -1.26 | -0.974 | -0.544 | -0.227 | 0.0101 | -0.607 | -0.857 | -1.27 | -0.406
AGAATGAGGTTACCAAAGATCAGGCAAACGCTTG | 3.6 | 3.49 | 0.423 | 0.272 | 0.661 | 1.24 | -0.362 | 2.11 | -0.358 | 2 | 0.854 | 1.97 | 1.63 | 1.16 | 2.65 | 2.84 | 0.538 | -0.192
CGTCCAAGGACAAGGTCAGTGAAAGAGACTCGAA | 0.434 | 0.71 | -0.797 | -1.03 | 1.03 | 1.61 | 0.632 | 2.38 | -0.259 | 3.93 | 3.32 | 3.17 | 3.98 | 1.46 | 2.22 | 3.63 | 2.39 | 0.725
CGTCCCAGGTCAAAGGTCAGTGAAGAGATGACGG | 2.95 | 5.97 | 0.207 | 0.538 | 3.77 | 6.8 | 1.05 | 8.49 | 1.64 | 5.7 | 5.2 | 7.98 | 7.02 | 2.62 | 9.93 | 4.99 | 2.8 | 2.7
CCTAGCAGGCCAGGGTCGCTCAAGCATTTCGCTT | -0.39 | -0.535 | -1.87 | -2.27 | -0.112 | 1.78 | -0.439 | 1.84 | -0.399 | 0.562 | 0.411 | 0.213 | -0.184 | -0.345 | 0.948 | 1.23 | -0.279 | -0.195
GCTTACTGGTCAAAGGTTATAGCATGAATAGAAT | 1.14 | 3.37 | 1.09 | 1.11 | 0.856 | 3.18 | 0.438 | 4.53 | 0.553 | 2.54 | 1.78 | 3.91 | 1.68 | 0.714 | 4.35 | 1.87 | -0.137 | 0.435
TAGCCTATGTCATTGGGCCAGTATAGTACGCATC | 0.158 | 0.381 | 0.11 | 0.249 | -0.0273 | -0.188 | -0.118 | -0.0244 | -0.0402 | 0.0995 | -0.0367 | 0.242 | 0.413 | -0.587 | 0.472 | -0.314 | -0.671 | -0.244
ATCGAAAGGTCGTAGGTGAGTATACCCACCCGAA | -0.212 | 2.34 | 1.08 | 0.645 | 1.97 | 3.12 | 0.577 | 4.04 | 0.489 | 3.76 | 2.79 | 4.48 | 3.9 | 1.21 | 5.28 | 2.5 | 0.0179 | 1.21
GGAACCAGGGCATTCGAGTTGATAGCATGGCGAT | 3.39 | 2.91 | -0.295 | 0.956 | 1.01 | 2.12 | 0.865 | 0.882 | 0.0816 | 1.72 | 1.54 | 1.05 | 1.49 | 1.17 | 0.534 | 2.66 | 0.671 | 1.97
CCTACTGCGCCATTCAGAGGTCATTGATCATATG | 0.443 | 1.07 | 0.596 | 0.708 | 2.61 | 4.86 | 2.44 | 4.54 | 1.18 | 3.05 | 3.92 | 3.36 | 2.53 | 1.73 | 3.92 | 3.37 | 2.07 | 3.47
GCGACTGGGGCATCAGCAGGTTGCCATAACTTAA | 3.45 | 2.85 | 0.246 | -0.846 | -0.258 | -0.58 | -0.422 | -0.453 | -0.648 | 0.207 | 0.046 | -0.0231 | -0.244 | -0.343 | -0.273 | -0.00785 | -0.582 | -0.425
CAGCCTAGGTCCGGGCCAGTATAGGAGGAACGTT | -1.2 | -1.1 | -2.15 | -1.84 | -1.61 | -1.01 | -0.992 | -1.12 | -1.43 | -0.671 | -0.676 | -0.685 | -0.755 | -1.37 | -0.779 | -0.819 | -1.03 | -0.835
TCTTATAGATCAAGCAGGTTAAGAAAGCCTGAGT | 2.41 | 0.395 | 0.287 | 0.665 | 0.243 | 0.691 | 0.364 | 0.658 | 0.426 | 0.33 | 0.27 | 0.242 | 0.136 | 1.03 | 0.704 | 0.558 | -0.379 | 0.389
GCGACTGGGGCGTCAGCAGGTTACCATAACTTAA | 0.993 | 0.504 | -1.26 | -0.889 | -0.668 | -0.181 | -0.71 | 0.206 | -1.15 | 0.327 | 0.457 | 0.162 | -0.368 | -0.119 | 0.154 | 0.661 | -0.199 | -0.488
CAGCCTAGGTCAGGGCCAGTATAGGAGGAACGTT | 0.848 | 1.84 | -0.882 | -1.52 | 1.03 | 0.272 | -0.731 | 1.2 | -0.0375 | 3.6 | 2.58 | 3.08 | 3.8 | -0.416 | 1.54 | 2.11 | 0.526 | -0.18
